Measured values as given in PubChem BioAssay (NCATS).
Records with an inconclusive call do not appear. The source made the active and inactive calls. Calls come from the whole dose curve; as a rule, active = well fitted curve in the direction sought with a large enough effect; inconclusive = small, poorly fitted or top-dose-only effect, or another doubt; inactive = no such curve, though single readings can be large; an effect the other way counts as inactive or inconclusive.

Tests used:
[1] = Cellular Toxicity (caspase-3) HepG2 (AID 654);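 note: cells exposed to compound for 16 hours before reading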
Procedure, shortened: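 Cells plated 5 hr at 37 °C, compound added, incubated 16 hr at 37 °C. Caspase-Glo 3/7 reagent followed, 20 min at room temperature, then luminescence read. Activation scored as signal increase; AC50 from Hill fit.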

[2] = Cellular Toxicity (caspase-3) Jurkat (AID 655);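 note: cells exposed to compound for 16 h at 37 °C before reading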
Procedure, shortened: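 5000 Jurkat cells/well; compound 16 hr, 37 °C; Caspase-Glo 3/7 added, 20 min RT; luminescence read. Norm: DMSO = 0%, tamoxifen 100 uM = 100%. AC50, Hill model.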

[3] = Cellular Toxicity (caspase-3) HUV-EC-C (AID 656)
Procedure, shortened: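 qHTS; HUV-EC-C, 1000 cells/well; 5 hr settle, 16 hr cmpd, 37°C; Caspase-Glo 3/7, 20 min RT; luminescence. Norm: DMSO = 0%, tamoxifen 100 uM = 100%. Hill-fit AC50.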

[4] = Cellular Toxicity (caspase-3) SHSY5Y (AID 657);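 note: cells exposed to compound for 16 hours at 37 °C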
Text: (§1) NIH Chemical Genomics Center [NCGC]
(§2) NIH Molecular Libraries Screening Centers Network [MLSCN]
(§3) National Institutes of Environmental Health Sciences [NIEHS]
(§4) National Toxicology Program [NTP]
We have developed a 1536-well cell-based assay for quantitative high throughput screening (qHTS) against a number of cell lines to determine in vitro caspase 3/7 activity of small molecules. This particular assay uses the SH-SY5Y cell line which is derived from human neuroblastoma.
(§5) NCGC Assay Protocol Summary:
(§6) The Caspase-Glo 3/7 assay (Promega) is a homogeneous method to measure caspase-3 and caspase-7 activities in cultured cells. The quantitation of caspase 3/7 activity is based on the cleavage of a peptide-aminoluciferin substrate. […]
(§7) Using the Caspase-Glo 3/7 assay, the amount of caspase 3/7 activity was measured in the SH-SY5Y cell line with complete culture medium following compound treatment for 16 hours. […] Library compounds were measured for their ability to cause the activation of caspase 3/7 in the cell line, as reflected by an increase in luminescence signal, in a concentration-dependent manner. […] AC50 values were determined from concentration-response data modeled with the standard Hill equation. […]
(§8) 8. Detection; Luminescence; Viewlux plate reader
Keywords: caspase 3/7, apoptosis, SH-SY5Y cell line, luminescence, NTPHTS, NTPHTS_NCGC, NIEHS, EPA, DSSTox, MLSMR, MLSCN, NIH Roadmap, qHTS, NCGC

[5] = Cellular Toxicity (caspase-3) BJ (AID 658)
Procedure, shortened: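 Readout: Caspase-Glo 3/7 luminescence increase in BJ cells after 16 hr treatment at 37 °C. Staurosporine and tamoxifen served as positive controls; AC50 values came from Hill modelling of data normalized to DMSO and 10 uM staurosporine.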

[6] = Cellular Toxicity (caspase-3) MRC-5 (AID 659)
Text: as §1, §2, §3, §4
We have developed a 1536-well cell-based assay for quantitative high throughput screening (qHTS) against a number of cell lines to determine in vitro caspase 3/7 activity of small molecules. This particular assay uses the MRC-5 cell line which is derived from human normal lung fibroblasts.
as §5, §6
as §7, with “MRC-5” for “SH-SY5Y cell”
as §8
Keywords: caspase 3/7, apoptosis, MRC-5 cell line, luminescence, NTPHTS, NTPHTS_NCGC, NIEHS, EPA, DSSTox, MLSMR, MLSCN, NIH Roadmap, qHTS, NCGC

[7] = Cellular Toxicity (caspase-3) Mesangial (AID 660);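 note: combined caspase 3 and 7 activity read by Caspase-Glo luminescence; cells exposed to compound for 16 h before the caspase read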
Procedure, shortened: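 Mesangial cells, 1000/well, 5 h settle at 37 °C; compound 16 h, 37 °C; Caspase-Glo 3/7 reagent 20 min RT; luminescence. Norm.: DMSO = 0%, tamoxifen 100 uM = 100%. AC50, Hill fit.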

[8] = Cellular Toxicity (caspase-3) SK-N-SH (AID 661)
Procedure, shortened: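 Human neuroblastoma SK-N-SH, 1500 cells/well, 5 hr pre-incubation, then compound 16 hr, 37 °C. Caspase-Glo 3/7 reagent, 1 hr RT, luminescence. Norm. to DMSO/10 uM staurosporine; Hill-fit AC50.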

[9] = Cellular Toxicity (caspase-3) H-4-II-E (AID 663);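 note: cells exposed to compound for 16 hr before readout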
Procedure, shortened: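 Apoptosis induction is scored as increased luminescence from caspase 3/7 substrate cleavage in rat hepatoma H-4-II-E cells exposed to compound for 16 hr. Activity is scaled between DMSO and 100 uM tamoxifen.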

Measured: outcome

Cc1cc(O)c2c(c1)C(=O)c1cccc(O)c1C2=O
inactive: [1] | [2] | [3] | [4] | [5] | [6] | [7] | [8] | [9]
